Results filed as inconclusive are left out. Active and inactive are the calls of the source. Unless noted, calls follow the shape of the full dose curve.
How the values were obtained:
[1] = Nuclear factor erythroid 2-related factor 2/antioxidant responsive element (Nrf2/ARE) small molecule agonists: qHTS cell viability counter screen in human keratinocytes (AID 1919968; active = well fitted curve in the direction sought with a large enough effect in the repeat runs; an effect the other way counts as inactive or inconclusive; also: nearly all actives have a fitted effect of over 55% in size; also: potency is read from the fitted curve at half-maximal effect)
In short: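 Parallel cytotoxicity read: KeratinoSens HaCaT cells, compound treatment 23 h, viability by CellTiter-Fluor fluorescence 1 h post-reagent.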

[2] = Nuclear factor erythroid 2-related factor 2/antioxidant responsive element (Nrf2/ARE) small molecule agonists: luciferase reporter gene qHTS assay in human keratinocytes (AID 1919969); also: nearly all actives have a fitted effect of over 35% in size; also: potency is read from the fitted curve at half-maximal effect
[3] = target: Gonadotropin-releasing hormone receptor (Homo sapiens) (UniProt P30968); assay: Human gonadotropin-releasing hormone receptor (GnRHR) small molecule agonists, calcium flux assay in GnRHR-HEK293 cells (AID 1920063); also: nearly all actives have a fitted effect of over 35% in size
Sequence of Gonadotropin-releasing hormone receptor (Homo sapiens) (P30968 whole entry, looked up): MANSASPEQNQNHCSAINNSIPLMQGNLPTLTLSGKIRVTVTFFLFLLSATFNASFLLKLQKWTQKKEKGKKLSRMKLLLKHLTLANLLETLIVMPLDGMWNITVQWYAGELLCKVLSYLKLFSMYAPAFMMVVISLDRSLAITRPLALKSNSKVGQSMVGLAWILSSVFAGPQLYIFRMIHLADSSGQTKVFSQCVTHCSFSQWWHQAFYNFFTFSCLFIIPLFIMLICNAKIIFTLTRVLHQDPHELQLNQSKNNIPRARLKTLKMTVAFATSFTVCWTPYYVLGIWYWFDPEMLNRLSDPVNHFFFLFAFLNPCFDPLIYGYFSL
In short: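 Calcium flux, agonist mode, human GnRHR stably integrated in HEK293; dye 1 h at 37 C before compound; Ex/Em=480/540 kinetic read, 3 min; 15 concentrations, triplicate.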

[4] = target: KiSS-1 receptor (Homo sapiens) (UniProt Q969F8); assay: Human kisspeptin (KISS1R) small molecule agonists, calcium flux assay in KISS1R-HEK293 cells (AID 1920064; active = well fitted curve in the direction sought with a large enough effect in the repeat runs; an effect the other way counts as inactive or inconclusive)
Sequence of KiSS-1 receptor (Homo sapiens) (Q969F8 whole entry, looked up): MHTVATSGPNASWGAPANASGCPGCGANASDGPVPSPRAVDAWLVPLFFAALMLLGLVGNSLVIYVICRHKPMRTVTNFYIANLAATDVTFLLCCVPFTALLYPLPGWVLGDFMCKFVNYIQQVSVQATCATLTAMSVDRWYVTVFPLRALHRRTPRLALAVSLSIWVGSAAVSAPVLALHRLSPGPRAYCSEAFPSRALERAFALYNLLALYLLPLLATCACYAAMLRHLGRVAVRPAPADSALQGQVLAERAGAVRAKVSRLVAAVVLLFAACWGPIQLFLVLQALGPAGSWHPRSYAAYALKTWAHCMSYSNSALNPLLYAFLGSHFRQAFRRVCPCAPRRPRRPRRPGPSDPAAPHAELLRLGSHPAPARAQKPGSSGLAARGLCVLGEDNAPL
In short: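 Triplicate 15-concentration series were applied to dye-loaded human KISS1R HEK293 cells, and agonist-evoked calcium fluorescence was captured for 3 min.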

[5] = G protein-coupled receptor (GPCR) small molecule agonists, calcium flux assay: HEK293 wild type cell line counter screen (AID 1920065)
In short: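 Non-specific calcium responders were flagged by adding DMSO-dissolved compounds to dye-loaded cells and reading 480/540 nm fluorescence each second for 3 min; ATP served as positive control.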

[6] = p53 small molecule agonists, cell-based qHTS assay with human liver microsomes (AID 1963577)
In short: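 Compounds act here after metabolic activation: human liver microsomes and NADPH, both at 0.5 mg/mL final, were co-added to p53RE-bla cells. Incubation ran 16 h at 37 C, followed by LiveBLAzer detection.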

[7] = p53 small molecule agonists, cell-based qHTS assay with rat liver microsomes (AID 1963578)
In short: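 Read-out is beta-lactamase reporter fluorescence (LiveBLAzer, 2 h, room temperature, dark) in p53RE-bla cells treated 16 h at 37 C with compound, rat liver microsomes and NADPH, both 0.5 mg/mL final.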

[8] = p53 small molecule agonists, cell-based qHTS assay with human liver microsomes: qHTS cell viability counter screen (AID 1963579); also: nearly all actives have a fitted effect of over 45% in size
In short: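 Cells carrying the p53 response-element beta-lactamase reporter are treated for 16 h at 37 C with test compounds in the presence of human liver microsomes and NADPH (both 0.5 mg/mL final); ATP-based CellTiter-Glo luminescence then reports viability.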

[9] = p53 small molecule agonists, cell-based qHTS assay with rat liver microsomes: qHTS cell viability counter screen (AID 1963580); also: nearly all actives have a fitted effect of over 45% in size
In short: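 Rat liver microsome (0.5 mg/mL final) and NADPH (0.5 mg/mL final) co-incubation with compounds for 16 h at 37 C on HCT-116 p53RE-bla cells; cytotoxicity taken from intracellular ATP luminescence.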

[10] = p53 small molecule agonists, cell-based qHTS assay (AID 1963582; active = well fitted activation curve with a large enough effect in the signal ratio in the repeat runs, not every such curve was filed as active; the % refers to the signal ratio)
In short: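 Beta-lactamase reporter cells (p53RE-bla) treated with compounds for 16 h at 37 C; FRET substrate, 2 h, room temperature; fluorescence intensity.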

[11] = target: 5-hydroxytryptamine receptor 2A (Homo sapiens) (UniProt P28223); assay: 5-hydroxytryptamine receptor 2A (HTR2A) small molecule antagonists, cell-based qHTS assay (AID 1963586); also: nearly all actives have a fitted effect of over 45% in size; also: potency is read from the fitted curve at half-maximal effect
Sequence of 5-hydroxytryptamine receptor 2A (Homo sapiens) (P28223 whole entry, looked up): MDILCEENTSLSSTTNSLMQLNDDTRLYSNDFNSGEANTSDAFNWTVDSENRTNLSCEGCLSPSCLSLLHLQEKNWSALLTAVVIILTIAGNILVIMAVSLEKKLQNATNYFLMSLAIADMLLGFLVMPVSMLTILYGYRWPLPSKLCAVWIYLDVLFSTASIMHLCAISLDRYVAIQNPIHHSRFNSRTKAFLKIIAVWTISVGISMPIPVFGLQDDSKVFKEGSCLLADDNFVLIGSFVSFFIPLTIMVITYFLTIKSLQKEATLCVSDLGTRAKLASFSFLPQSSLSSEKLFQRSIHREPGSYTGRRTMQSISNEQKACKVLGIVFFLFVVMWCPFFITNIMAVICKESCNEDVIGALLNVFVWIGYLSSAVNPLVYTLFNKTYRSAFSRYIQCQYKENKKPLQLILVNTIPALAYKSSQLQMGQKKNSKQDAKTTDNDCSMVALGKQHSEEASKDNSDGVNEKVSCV
In short: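 CHO cells stably expressing human HTR2A were plated for 18 h at 37 C, then loaded with calcium dye for 1 h. Compounds were preincubated 5 min at room temperature before DOI (4 nM solution) was added. Kinetic fluorescence was read for 3 min.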

[12] = target: 5-hydroxytryptamine receptor 2A (Homo sapiens) (UniProt P28223); assay: 5-hydroxytryptamine receptor 2A (HTR2A) small molecule agonists, cell-based qHTS assay (AID 1963587); also: nearly all actives have a fitted effect of over 30% in size
In short: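 Kinetic calcium-flux fluorescence (2 min, 1 sec intervals) after compound addition in agonist mode. HTR2A-CHO cells were cultured 18 h, then dye-loaded 1 h at 37 C.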

[13] = target: Muscarinic acetylcholine receptor M1 (Homo sapiens) (UniProt P11229); assay: Cholinergic receptor muscarinic 1 (CHRM1) small molecule antagonists, cell-based qHTS assay (AID 1963588); also: nearly all actives have a fitted effect of over 40% in size
Sequence of Muscarinic acetylcholine receptor M1 (Homo sapiens) (P11229 whole entry, looked up): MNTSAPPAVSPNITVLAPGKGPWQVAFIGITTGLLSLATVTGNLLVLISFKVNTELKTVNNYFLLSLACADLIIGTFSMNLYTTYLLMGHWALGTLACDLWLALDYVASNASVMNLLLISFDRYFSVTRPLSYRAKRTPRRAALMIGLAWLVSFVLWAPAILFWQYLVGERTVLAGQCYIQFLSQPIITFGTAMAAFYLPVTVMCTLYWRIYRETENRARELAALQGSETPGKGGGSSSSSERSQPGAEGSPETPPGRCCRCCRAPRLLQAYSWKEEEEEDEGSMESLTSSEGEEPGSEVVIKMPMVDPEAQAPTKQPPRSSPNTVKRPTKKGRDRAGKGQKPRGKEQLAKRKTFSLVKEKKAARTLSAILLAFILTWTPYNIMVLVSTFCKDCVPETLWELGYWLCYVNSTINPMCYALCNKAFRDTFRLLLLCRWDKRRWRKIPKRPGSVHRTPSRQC
In short: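 Compounds were tested at 15 concentrations in three independent runs. Dye-loaded CHRM1-CHO cells were exposed 5 min at room temperature before stimulation by acetylcholine added at 50nM. Intracellular calcium was read kinetically on FDSS for 3 min.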

[14] = target: Muscarinic acetylcholine receptor M1 (Homo sapiens) (UniProt P11229); assay: Cholinergic receptor muscarinic 1 (CHRM1) small molecule agonists, cell-based qHTS assay (AID 1963589); also: nearly all actives have a fitted effect of over 35% in size
In short: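 qHTS, 15-point titration, 3 independent runs: compounds pin-transferred onto dye-loaded CHRM1-CHO cells (human M1), calcium fluorescence followed every second to detect agonism.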

[15] = cAMP Responsive Elements (CRE) small molecule antagonists, cell-based qHTS assay (AID 1963591; active = well fitted inhibition curve with a large enough effect in the signal ratio in the repeat runs, not every such curve was filed as active; the % refers to the signal ratio)
In short: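 Fluorescence intensity from cleaved LiveBLAzer B/G substrate (2 h, room temperature) quantified CRE-bla activity in HEK 293T cells exposed 3 h to compound with 0.25 uM final NKH477.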

[16] = target: Beta-2 adrenergic receptor (Homo sapiens) (UniProt P07550); assay: Adrenergic beta2 receptor (ADRB2) small molecule antagonists, cell-based qHTS assay (AID 1963592); also: series mostly up to about 92 µM; nearly all actives have a fitted effect of over 50% in size
Sequence of Beta-2 adrenergic receptor (Homo sapiens) (P07550 whole entry, looked up): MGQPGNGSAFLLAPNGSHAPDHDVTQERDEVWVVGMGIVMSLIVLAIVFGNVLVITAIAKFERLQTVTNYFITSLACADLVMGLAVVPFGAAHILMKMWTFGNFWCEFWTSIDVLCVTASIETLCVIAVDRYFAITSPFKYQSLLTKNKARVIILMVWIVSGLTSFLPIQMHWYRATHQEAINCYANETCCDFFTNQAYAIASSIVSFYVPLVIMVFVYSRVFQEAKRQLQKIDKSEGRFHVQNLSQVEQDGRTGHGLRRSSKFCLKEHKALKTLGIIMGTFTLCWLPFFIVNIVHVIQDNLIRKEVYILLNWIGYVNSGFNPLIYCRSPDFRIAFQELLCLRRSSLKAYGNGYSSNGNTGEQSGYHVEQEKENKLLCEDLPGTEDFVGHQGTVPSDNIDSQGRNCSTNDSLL
In short: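 Assay format: CHO-ADRB2 cells, 18-20hr seeding at 37C/5% CO2, then compound plus 1nM isoproterenol agonist mix for 0.5hr RT. Homogeneous time-resolved fluorescence cAMP detection after 1hr, expressed as 665/615 nm ratio.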

[17] = target: D(2) dopamine receptor (Homo sapiens) (UniProt P14416); assay: Dopamine D2 receptor (DRD2) small molecule agonists, cell-based qHTS assay (AID 1963594); also: nearly all actives have a fitted effect of over 35% in size
Sequence of D(2) dopamine receptor (Homo sapiens) (P14416 whole entry, looked up): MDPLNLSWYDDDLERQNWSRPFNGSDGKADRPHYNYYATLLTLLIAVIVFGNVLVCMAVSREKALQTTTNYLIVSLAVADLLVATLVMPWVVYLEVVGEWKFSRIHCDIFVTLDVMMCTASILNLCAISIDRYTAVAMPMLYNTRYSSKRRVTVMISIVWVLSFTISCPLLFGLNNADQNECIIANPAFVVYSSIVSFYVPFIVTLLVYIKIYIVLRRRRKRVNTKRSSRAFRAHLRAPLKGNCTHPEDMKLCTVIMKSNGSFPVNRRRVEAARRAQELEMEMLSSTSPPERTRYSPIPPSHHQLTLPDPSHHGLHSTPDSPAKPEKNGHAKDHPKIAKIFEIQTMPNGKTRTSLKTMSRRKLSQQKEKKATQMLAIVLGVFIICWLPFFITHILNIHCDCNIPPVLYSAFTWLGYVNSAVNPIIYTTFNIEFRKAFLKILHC
In short: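 cAMP accumulation in DRD2-HEK293 cells measured by HTRF after 1 h detection; compounds added 10 min before NKH477 (200nM […]) forskolin-analogue stimulation, 30 min at room temperature, with Ro20-1724 present at 0.1 mM final.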

[18] = target: D(2) dopamine receptor (Homo sapiens) (UniProt P14416); assay: Dopamine D2 receptor (DRD2) small molecule antagonists, cell-based qHTS assay (AID 1963595; active = well fitted inhibition curve with a large enough effect in the signal ratio in the repeat runs, with a control signal flat; the % refers to the signal ratio)
In short: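 Stable D2 receptor HEK293 line, 24 h after seeding. Compound preincubated 10 min, then quinpirole (12 nM) with forskolin analogue NKH477 (200 nM), 30 min, room temperature. Detection by time-resolved FRET of cAMP.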

[19] = cAMP Responsive Elements (CRE) small molecule agonists, cell-based qHTS assay (AID 1963590)
In short: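 Quantitative HTS for CRE agonists: HEK 293T CRE-bla cells, overnight plating, 3 h compound incubation at 37 C/5% CO2, then 2 h room-temperature LiveBLAzer B/G FRET substrate loading.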

[20] = target: Beta-2 adrenergic receptor (Homo sapiens) (UniProt P07550); assay: Adrenergic beta2 receptor (ADRB2) small molecule agonists, cell-based qHTS assay (AID 1963593);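 also: CHO cells stably overexpressing human ADRB2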
In short: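 CHO cells stably over-expressing ADRB2 were plated overnight at 37C, then dosed with compounds plus a stimulation mix containing 100uM IBMX and 25uM Ro-20-1724 for 0.5hr at room temperature. cAMP was measured by HTRF competition, 1hr.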

Measured: Potency

CCCCCCCCOS(=O)(=O)O
not listed: [18] | [19] | [20]
inactive: all other assays above

CN1CCN(c2cc3c(cc2F)c(=O)c(C(=O)O)cn3-c2ccc(F)cc2)CC1
active: [1] 1.88 µM
not listed: [15] | [19] | [20]
inactive: all other assays above

Cc1ccccc1CCO
not listed: [13] | [20]
inactive: all other assays above

CCCCCCCCCOC(C)=O
not listed: [19]
inactive: all other assays above

CCN(CC)CCOC(=O)C(c1ccccc1)c1ccccc1
active: [11] 7.29 µM
not listed: [12] | [13] | [18] | [20]
inactive: all other assays above

CCCC(=O)OC(=O)CCC
not listed: [19]
inactive: all other assays above

CN1CCCC(n2nc(Cc3ccc(Cl)cc3)c3ccccc3c2=O)CC1 (centres undefined)
active: [11] 0.46 µM
not listed: [13] | [15] | [16] | [18] | [19] | [20]
inactive: all other assays above

OCC(CO)n1cnc(-c2ccc(F)cc2)c1-c1ccnc(Oc2ccccc2)n1
not listed: [15] | [19]
inactive: all other assays above

c1ccc(CC2=NCCN2)cc1
not listed: [12] | [15]
inactive: all other assays above

CC=C(Cl)Cl
not listed: [13] | [19] | [20]
inactive: all other assays above

O=C(C(Cl)Cl)N1CCOC12CCCCC2
not listed: [14] | [20]
inactive: all other assays above

Cc1cc(C)n(CO)n1
not listed: [13]
inactive: all other assays above

CN(C)c1ccc(CCO)cc1
active: [2] 27.1 µM
not listed: [19]
inactive: all other assays above

OCCN1CN(CCO)CN(CCO)C1
not listed: [15] | [17] | [18] | [19] | [20]
inactive: all other assays above

C1CCN(CN2CCCCC2)CC1
not listed: [11] | [17]
inactive: all other assays above

CCOC(=O)[C@H](CCc1ccccc1)N[C@@H](C)C(=O)N(CC(=O)O)C1Cc2ccccc2C1
not listed: [15] | [19] | [20]
inactive: all other assays above

Reference: PubChem BioAssay (Tox21)
